In PubChem BioAssay (NCATS):
Inconclusive results are not listed. Calls of active or inactive are those of the source. The call rests on the fitted dose curve; in most records, active means well fitted cell-killing curve with a large enough effect; inconclusive means small, poorly fitted or top-dose-only effect, or effect the other way; inactive means flat fitted curve, though single readings scatter.

What was measured:
Assay in all cases: Primary qHTS to identify gynecologic anti-cancer compounds using libraries of approved drugs and bioactive compounds (AID 1345084); further: nearly all actives have a fitted effect of over 55% in size
Hek293T = settings: Gynecologic cancer cell panel viability, ATPlite luminescence, 48 h, control line for the selectivity index; series mostly up to 57.5 µM
Method in brief: (§1)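 Cytotoxicity screen measuring ATP content by luciferase luminescence. Each compound is applied at five concentrations for 48 h at 37 C with 5% CO2.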

JEG-3 = settings: Gynecologic cancer cell panel viability, ATPlite luminescence, 48 h; series mostly up to 57.5 µM
Method in brief: as §1

OV90 = settings: Gynecologic cancer cell panel viability, ATPlite luminescence, 48 h; series mostly up to 57.5 µM
Method in brief: as §1

PA-1 = settings: Gynecologic cancer cell panel viability, ATPlite luminescence, 48 h; series mostly up to 57.5 µM
Method in brief: as §1

SKOV3 = settings: Gynecologic cancer cell panel viability, ATPlite luminescence, 48 h; series mostly up to 57.5 µM
Method in brief: as §1

Tov-21-G = settings: Gynecologic cancer cell panel viability, ATPlite luminescence, 48 h; series mostly up to 57.5 µM
Method in brief: as §1

Tov112D = settings: Gynecologic cancer cell panel viability, ATPlite luminescence, 48 h; series mostly up to 57.5 µM
Method in brief: as §1
On the % scale 0 is the no-effect control and ±100 the full control effect.

C=CC1C(O[C@@H]2O[C@H](CO)[C@@H](O)[C@H](O)[C@H]2O)OC=C(C(=O)OC)C1CC(=O)O (stereo partly drawn)
inactive: Potency (Hek293T) | Potency (JEG-3) | Potency (OV90) | Potency (PA-1) | Potency (SKOV3) | Potency (Tov-21-G) | Potency (Tov112D)

O=C(COc1ccc(Cl)cc1)NC1CCC(NC(=O)COc2ccc(Cl)cc2)CC1 (stereo not drawn)
inactive: Potency (Hek293T) | Potency (JEG-3) | Potency (OV90) | Potency (PA-1) | Potency (SKOV3) | Potency (Tov-21-G) | Potency (Tov112D)

CC(C)C1=CCC(C)(O)C(OC2OC(CO)C(O)C(O)C2O)C1 (stereo not drawn)
inactive: Potency (Hek293T) | Potency (JEG-3) | Potency (OV90) | Potency (PA-1) | Potency (SKOV3) | Potency (Tov-21-G) | Potency (Tov112D)

CC(=O)OC1C=C(C(=O)O)C2(CO)CCC(C)C(C)(CCc3ccoc3)C2C1 (stereo not drawn)
inactive: Potency (Hek293T) | Potency (JEG-3) | Potency (OV90) | Potency (PA-1) | Potency (SKOV3) | Potency (Tov-21-G) | Potency (Tov112D)

C=C1CC2C3(C)C(O)CC(=O)C(C)(C)C3C(OC(C)=O)C(OC(C)=O)C2(C)C2C(=O)OC(C)(C(=O)OC)C(=O)C12C (stereo not drawn)
inactive: Potency (Hek293T) | Potency (JEG-3) | Potency (OV90) | Potency (PA-1) | Potency (SKOV3) | Potency (Tov-21-G) | Potency (Tov112D)

C/C=C1\[C@H](O[C@@H]2O[C@H](CO)[C@@H](O)[C@H](O)[C@H]2O)OC=C(C(=O)OC)[C@H]1CC(=O)OC
inactive: Potency (Hek293T) | Potency (JEG-3) | Potency (OV90) | Potency (PA-1) | Potency (SKOV3) | Potency (Tov-21-G) | Potency (Tov112D)

O=S(=O)(Nc1ccc(C(O)(C(F)(F)F)C(F)(F)F)cc1)c1cccs1
inactive: Potency (Hek293T) | Potency (JEG-3) | Potency (OV90) | Potency (PA-1) | Potency (SKOV3) | Potency (Tov-21-G) | Potency (Tov112D)

COc1cc(COC2OC(CO)C(O)C(O)C2O)cc(OC)c1O (stereo not drawn)
inactive: Potency (Hek293T) | Potency (JEG-3) | Potency (OV90) | Potency (PA-1) | Potency (SKOV3) | Potency (Tov-21-G) | Potency (Tov112D)

CC1=C2C3OC(=O)C(C)C3(O)CCC2(C)CCC1=O (stereo not drawn)
inactive: Potency (Hek293T) | Potency (JEG-3) | Potency (OV90) | Potency (PA-1) | Potency (SKOV3) | Potency (Tov-21-G) | Potency (Tov112D)

C=CC(C)(O)CC/C=C(/C)C(=O)OC1C(OC2OCC(OC3OC(CO)C(O)C(O)C3O)C(OC3OCC(O)C(OC4OC(C)C(O)C(O)C4O)C3O)C2O)COC(OC(=O)C23CCC(C)(C)CC2C2=CCC4C5(C)CCC(OC6OC(CO)C(OC7OC(CO)C(O)C(OC8OCC(O)C(O)C8O)C7O)C(O)C6O)C(C)(C)C5CCC4(C)C2(C)CC3O)C1O (stereo not drawn)
inactive: activity change, negative = cytotoxicity (Hek293T) -23.4% [at 6.55 µM] | activity change, negative = cytotoxicity (JEG-3) -0.642% [at 6.55 µM] | activity change, negative = cytotoxicity (OV90) -1.5% [at 6.55 µM] | activity change, negative = cytotoxicity (PA-1) 6.35% [at 6.55 µM] | activity change, negative = cytotoxicity (SKOV3) 24.3% [at 6.55 µM] | activity change, negative = cytotoxicity (Tov-21-G) 1.46% [at 6.55 µM] | activity change, negative = cytotoxicity (Tov112D) 0.487% [at 6.55 µM]

COc1cc2c(cc1O)C1(Cc3ccc4c(c3C1=O)OCO4)N(C)CC2 (stereo not drawn)
inactive: Potency (Hek293T) | Potency (JEG-3) | Potency (OV90) | Potency (PA-1) | Potency (SKOV3) | Potency (Tov-21-G) | Potency (Tov112D)

COc1ccc(C)c2sc(NC(=O)c3ccncc3)nc12
inactive: Potency (Hek293T) | Potency (JEG-3) | Potency (OV90) | Potency (PA-1) | Potency (SKOV3) | Potency (Tov-21-G) | Potency (Tov112D)

COc1cc(C2Oc3c(OC)cc(/C=C/C(=O)OC[C@H]4O[C@@H](OC(C)(C)C(=O)O)[C@H](O)[C@@H](O)[C@@H]4O)cc3C2CO)ccc1O (stereo partly drawn)
inactive: Potency (Hek293T) | Potency (JEG-3) | Potency (OV90) | Potency (PA-1) | Potency (SKOV3) | Potency (Tov-21-G) | Potency (Tov112D)

CC1=C(C)C(=O)OC(C(C)C2C(O)CC3C4C5OC5C5(O)CC(OC6OC(CO)C(O)C(O)C6O)CC(O)C5(C)C4CCC32C)C1 (stereo not drawn)
inactive: Potency (Hek293T) | Potency (JEG-3) | Potency (OV90) | Potency (PA-1) | Potency (SKOV3) | Potency (Tov-21-G) | Potency (Tov112D)

C[C@@H]1O[C@@H](O[C@H]2[C@H](OC(=O)C34CCC5(C)C(=CCC6C7(C)CC(O)C(O[C@@H]8O[C@H](C(=O)O)[C@@H](O)[C@H](O)[C@H]8O)C(C)(C(=O)O)C7CCC65C)C3CC(C)(C)CC4O)O[C@H](C)[C@@H](O)[C@@H]2O)[C@H](O)[C@@H](O[C@@H]2OC[C@](O)(CO)[C@H]2O[C@@H]2O[C@H](CO)[C@@H](O)[C@H](O)[C@H]2O)[C@H]1O (stereo partly drawn)
inactive: activity change, negative = cytotoxicity (Hek293T) 5.55% [at 6.55 µM] | activity change, negative = cytotoxicity (JEG-3) 16.4% [at 6.55 µM] | activity change, negative = cytotoxicity (OV90) -2.48% [at 6.55 µM] | activity change, negative = cytotoxicity (PA-1) 9.01% [at 6.55 µM] | activity change, negative = cytotoxicity (SKOV3) 13.1% [at 6.55 µM] | activity change, negative = cytotoxicity (Tov-21-G) -3.03% [at 6.55 µM] | activity change, negative = cytotoxicity (Tov112D) 10.3% [at 6.55 µM]

CC1(CO)CC2C(O)C(=O)C3(CO)CC3(C)C2C1 (stereo not drawn)
inactive: Potency (Hek293T) | Potency (JEG-3) | Potency (OV90) | Potency (PA-1) | Potency (SKOV3) | Potency (Tov-21-G) | Potency (Tov112D)

O=C(O[C@H]1[C@@H]2C[C@@H]3OC[C@@](O)([C@H]2[C@H](O[C@@H]2O[C@H](CO)[C@@H](O)[C@H](O)[C@H]2O)O3)[C@@H]1O)c1ccccc1
inactive: Potency (Hek293T) | Potency (JEG-3) | Potency (OV90) | Potency (PA-1) | Potency (SKOV3) | Potency (Tov-21-G) | Potency (Tov112D)

COc1ccccc1-n1c(SCC(=O)Nc2nc3ccc(C)cc3s2)nc2c(c1=O)SCC2
inactive: Potency (Hek293T) | Potency (JEG-3) | Potency (OV90) | Potency (PA-1) | Potency (SKOV3) | Potency (Tov-21-G) | Potency (Tov112D)

C=C1CC23CC1(O)CCC2C1=CC2OC(=O)C(C)(C2O)C1C3C(=O)O (stereo not drawn)
inactive: Potency (Hek293T) | Potency (JEG-3) | Potency (OV90) | Potency (PA-1) | Potency (SKOV3) | Potency (Tov-21-G) | Potency (Tov112D)

O=C(/C=C/c1ccc(O)c(O)c1)OCc1ccccc1O[C@@H]1O[C@H](CO)[C@@H](O)[C@H](O)[C@H]1O
inactive: Potency (Hek293T) | Potency (JEG-3) | Potency (OV90) | Potency (PA-1) | Potency (SKOV3) | Potency (Tov-21-G) | Potency (Tov112D)

CC(=O)N[C@H]1[C@H](O[C@H]2CC[C@@]3(C)C(CC[C@]4(C)C3CC=C3C5CC(C)(C)CC[C@]5(C(=O)O)[C@H](O[C@@H]5O[C@H](CO)[C@@H](O)[C@H](O)[C@H]5O)C[C@]34C)C2(C)C)O[C@H](CO[C@@H]2OC[C@H](O)[C@H](O)[C@H]2O[C@@H]2OC[C@@H](O)[C@H](O)[C@H]2O)[C@@H](O)[C@@H]1O (stereo partly drawn)
inactive: activity change, negative = cytotoxicity (Hek293T) -2.94% [at 11.6 µM] | activity change, negative = cytotoxicity (JEG-3) -2.88% [at 11.6 µM] | activity change, negative = cytotoxicity (OV90) -0.313% [at 11.6 µM] | activity change, negative = cytotoxicity (PA-1) -6.75% [at 11.6 µM] | activity change, negative = cytotoxicity (SKOV3) 13% [at 11.6 µM] | activity change, negative = cytotoxicity (Tov-21-G) 0.549% [at 11.6 µM] | activity change, negative = cytotoxicity (Tov112D) 6.55% [at 11.6 µM]

C=CC(C)(C)C1(CC2NC(=O)C3CCCN3C2=O)C(=O)Nc2cc3c(cc21)C=CC(C)(C)O3 (stereo not drawn)
inactive: Potency (Hek293T) | Potency (JEG-3) | Potency (OV90) | Potency (PA-1) | Potency (SKOV3) | Potency (Tov-21-G) | Potency (Tov112D)

CC1CCC2C(C)(C)CC(C)(CO)C2(O)C1C(=O)O (stereo not drawn)
inactive: Potency (Hek293T) | Potency (JEG-3) | Potency (OV90) | Potency (PA-1) | Potency (SKOV3) | Potency (Tov-21-G) | Potency (Tov112D)

NCc1c[nH]c(=S)n1C1CCc2c(F)cc(F)cc2C1 (stereo not drawn)
inactive: Potency (Hek293T) | Potency (JEG-3) | Potency (OV90) | Potency (PA-1) | Potency (SKOV3) | Potency (Tov-21-G) | Potency (Tov112D)
